From PubChem BioAssay AID2314 (National Center for Advancing Translational Sciences (NCATS), 2010)
Hit rate of the full screen: of about 300,000 compounds, about 37,000 (12%) were called active. Many of the other results were omitted from the sample, so actives are more common in it than they were. A number with no mark means an inactive call. Rule as the data show it: active = max response mostly above about 13% (no sharp cut-off); inactive = mostly below about 14%.

Assay: Cycloheximide Counterscreen for Small Molecule Inhibitors of Shiga Toxin; also: read at 38.3 µM for the half of the compounds with a filed dose; 0% is about no effect
Settings: cell reporter, cycloheximide protein synthesis inhibition counterscreen; stronger effect = higher value

| SMILES | max response |
| --- | --- |
| COc1cccc(CC2(CO)CCN(Cc3cnc(-c4cccc(C)c4)nc3)CC2)c1 | 10.3% |
| CC1CCN(C(=O)CCNC(=O)c2ccccc2)CC1 | 31.5% (active) |
| Cc1cc(C)nc(N2CCN(c3ncnc4c3oc3ccccc34)CC2)n1 | 10.4% |
| Cn1cc[n+](C)c1COc1ccc(C=O)cc1 | 1.36% |
| Cc1ccc(NC(=O)CSc2nn3c(=O)c(C)nnc3s2)cc1Cl | 8.05% |
| CCOC(=O)C1CN(S(=O)(=O)c2ccc(OC)cc2)c2cc(Cl)ccc2O1 (centres undefined) | -3.3% |
| C/C(CC1CC(C)(C)OC1=O)=N/Nc1nc(-c2ccccc2)cs1 (centres undefined) | 24.7% (active) |
| COc1cccc(C(=O)OCc2cc(=O)oc3c(C)c(C)ccc23)c1OC | -3.37% |
| COc1ccc(C(=O)Nc2ccc(F)cc2F)cc1 | 28.7% |
| CNC(=S)N/N=C/c1ccc(N2CCOCC2)s1 | 13.7% |
| CC(=O)NC(=S)Nc1ccc(NC(=O)c2cccnc2)cc1 | 1.22% |
| CCOC(=O)c1c(NC(=O)/C=C/c2ccco2)sc(C)c1C | -2.54% |
| Cc1ccc(C(=O)COc2cccc(NC(=O)c3ccco3)c2)cc1 | 4.03% |
| COc1cccc(-c2nnc(SCCOc3ccc4c(C)cc(=O)oc4c3)o2)c1 | -1.4% |
| Cc1cc(C(=O)CSc2nc(N)cc(=O)[nH]2)c(C)n1-c1cccc(F)c1 | 7.82% |
| Cc1ccc(O)c(NC(=O)COc2cc(C)ccc2C)c1 | 28.6% (active) |
| O=C(CCc1nnc(CCCCc2ccccc2)o1)NC(c1cccnc1)C(F)(F)F (centres undefined) | -3.39% |
| CC(=O)c1ccc(S(=O)(=O)N2CCC(Oc3ccc(-n4cnnn4)cc3)CC2)cc1 | -8.92% |
| Cc1nc(C(=O)Nc2ccc(Cl)cc2)sc1C1(C)CC(c2ccccc2)=NO1 (centres undefined) | 9.03% |
| CC1CC(C)CN(CCCNC(=O)Cn2ncc3c([nH]c4ccccc43)c2=O)C1 (centres undefined) | -2.29% |
| COCC(C)NC(=O)c1ccc(-n2nc(C(F)(F)F)cc2-c2cccs2)cc1 (centres undefined) | 1.01% |
| CCCCC(=O)Nc1ccc2c(c1)OCCO2 | 36.8% (active) |
| Cc1ccc(/C=C(\C#N)C(=O)Nc2cccc3ncccc23)o1 | -2.46% |
| O=C(Nc1ccccc1)c1ccc(NC(=O)c2cccs2)cc1 | -4.38% |
